The entries come from a sample that favours hits as a whole.
Tb PGK inh: T. brucei PGK inhibition. P07378. PGK/GAPDH coupled, Kinase-Glo luminescence, 60 min. Potency, µM (titrated, usually from 57.5 µM), inactives show at the top dose activity change, negative = inhibition, actives largely listed as inhibitors. 380,000 tested, 0.043% active; also: potency is read from the fitted curve at half-maximal effect; % is scaled to controls: 0 for no effect and ±100 for the full control effect; nearly all actives have a fitted effect of over 60% in size
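Recombinant glycosomal PGK reaction used 1,3-bisphosphoglycerate generated in-well by GAPDH (100nM final) in 100mM TEA pH 7.6, 5mM MgCl2, 0.01% Tween-20. After 60 minutes at room temperature, ATP was read by Kinase-Glo Plus luminescence end-point.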
PI4K2A inh: inhibitors of human PI4K2A. 420,000 tested, 0.13% active. Q9BTU6. AID 1346378. activity change, negative = inhibition, % at 76.9 µM. purified PI4K2A, ADP-Glo luminescence, 1 h; stronger effect = lower value; in the data active = activity change below about -50%; inconclusive = mostly about -30% to -49%;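 also: -100% = wells without enzyme as full effect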
Target sequence (Q9BTU6 whole entry, looked up): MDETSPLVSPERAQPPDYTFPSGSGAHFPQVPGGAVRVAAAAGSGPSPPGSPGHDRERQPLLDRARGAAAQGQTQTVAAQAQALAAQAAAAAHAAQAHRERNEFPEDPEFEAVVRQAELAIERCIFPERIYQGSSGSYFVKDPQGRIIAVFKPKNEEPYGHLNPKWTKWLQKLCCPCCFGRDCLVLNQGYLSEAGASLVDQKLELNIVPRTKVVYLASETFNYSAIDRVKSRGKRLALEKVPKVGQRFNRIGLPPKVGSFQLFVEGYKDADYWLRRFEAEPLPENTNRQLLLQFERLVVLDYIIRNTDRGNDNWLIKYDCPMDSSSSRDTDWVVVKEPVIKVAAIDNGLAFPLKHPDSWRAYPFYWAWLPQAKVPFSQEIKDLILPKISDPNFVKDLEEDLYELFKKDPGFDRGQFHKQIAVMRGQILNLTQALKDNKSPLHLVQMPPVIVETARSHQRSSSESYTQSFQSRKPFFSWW
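Compounds are screened against recombinant PI4K2A using PI as substrate and ATP, the latter dispensed at 300 microM. Reactions run one hour at ambient temperature before ADP-Glo detection; full inhibition defined by wells lacking enzyme.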
Tb PFK inh-1: inhibitors of T. brucei phosphofructokinase; 330,000 tested, 0.17% active; Potency, µM (titrated, usually from 57.5 µM), for inactives: top-dose activity, negative = inhibition, usual class: inhibitors; O15648; T. brucei PFK, ADP-Glo luminescence;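 also: potency is read from the fitted curve at half-maximal effect; 0% = uninhibited 1x PFK enzyme wells and -100% = no-enzyme wells; nearly all actives have a fitted effect of over 60% in size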
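In TEA buffer at pH 8.0 with 5 mM MgCl2, enzyme (1.25 nM) converted F6P (0.5 mM) and ATP (0.1 mM) for 45 min at room temperature. ADP product was read by luciferase luminescence.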
PI5P4K alpha inh: blocks human PI5P4K alpha kinase activity; P48426; AID 652105; PI5P4Kalpha enzyme, ADP-Glo luminescence, 60 min; stronger effect = lower value; max response, %; 330,000 tested, 1.2% active; active = max response of -50% or lower; inconclusive = between -30% and -50%; inactive = -30% or higher; also: value at the top dose of about 77 µM; % is scaled to controls: 0 for no effect and ±100 for the full control effect
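Enzyme plus substrate dispensed, test compounds pinned in, then ATP (5 microM final) added. After 60 min at RT, ADP-Glo reagent 1 for 45 min and reagent 2 for 30 min preceded luminescence imaging.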
Pin1 inhibitor: inhibitors of human Pin1; Pin1 FP peptide displacement, HiFluor488, 10 min; Potency, µM (series often up to 115 µM), for inactives: at the highest dose activity, negative = inhibition, usual class: inhibitors; 390,000 tested, 0.009% active; AID 504891; active = well fitted inhibition curve with a large enough effect in the polarisation, with a control signal flat, not every such curve was filed as active; inconclusive = small, poorly fitted or top-dose-only effect, or effect the other way, or a change in a side signal; inactive = no such curve, though single readings can be large or run the other way; the % refers to the polarisation; also: potency is read from the fitted curve at half-maximal effect; % is scaled to controls: 0 for no effect and ±100 for the full control effect
Tb PFK KinaseGlo: Tb phosphofructokinase inhibition, orthogonal luminescence | shares compounds with Tb PFK inh-1 | Tb PFK enzyme, ATP depletion, Kinase-Glo Plus luminescence | Potency, µM (titrated, usually from 57.5 µM), without a hit: top-dose inhibition | 1,100 tested, 47% active | AID 504636; calls by dose curve; also: potency is read from the fitted curve at half-maximal effect; nearly all actives have a fitted effect of over 60% in size
Tb PFK inh-2: T. brucei PFK enzyme inhibition, hit validation; purified T. brucei PFK, ADP-Glo luminescence, 45 min; shares compounds with Tb PFK inh-1; Potency, µM (series often up to 57.5 µM), without a hit: at the top dose activity change, negative = inhibition, actives largely listed as inhibitors; 1,100 tested, 41% active;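 also: potency is read from the fitted curve at half-maximal effect; plate controls were full PFK enzyme control for no effect and no enzyme control for full effect; nearly all actives have a fitted effect of over 60% in size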
* marks the source's active call; other numbers are inactive results; i = inactive; ? = inconclusive; . = not tested or not shown; ! = not active in a repeat; [ ] = another dose, or the depositor's remark. Unless noted, calls follow the shape of the dose curve; as a rule, active = well fitted curve in the direction sought with a large enough effect; inconclusive = small, poorly fitted or top-dose-only effect, or another doubt; inactive = no such curve, though single readings can be large; an effect the other way counts as inactive or inconclusive.

SMILES	Tb PGK inh	PI4K2A inh	Tb PFK inh-1	PI5P4K alpha inh	Pin1 inhibitor	Tb PFK KinaseGlo	Tb PFK inh-2
CCCCCn1c(NC(=O)c2ccco2)c(C(=O)OCC)c2nc3ccccc3nc21	?	?	-3.7%	1.8	?	.	.
CCc1nn2c(N)c(/C=C3\C=Nc4ccccc43)c(=O)nc2s1	-11.3%	2.1	?	0.0	142.5%	-26.0%	?
CNC(=O)c1cccn(Cc2cccc(C(F)(F)F)c2)c1=O	-8.0%	1.4	-10.0%	-4.0	-1.4%	.	.
COc1ccc(N2CCN(C(=O)CSc3nnc(CNc4ccccc4)o3)CC2)cc1	-6.0%	0.4	?	.	-2.7%	19µM*	30.1µM*
O=C1CN2CCOC2(c2ccccc2Cl)c2cc(Cl)ccc2N1 (stereo unspecified)	.	-1.7	.	.	.	.	.
CCOc1ccc(Cl)cc1CNCCc1ccc(F)cc1	0.3%	1.9	1.7%	0.0	-5.9%	.	.
CCOC(=O)c1sc(=S)n(C)c1NC(=O)c1ccccc1	-0.2%	2.4	?	?	-2.8%	21.3µM*	?
C=CCN1C[C@H](C)N([C@H](c2ccc(C(=O)N(CC)CC)cc2)c2cccc(OC)c2)C[C@H]1C	.	3.4	.	.	.	.	.
COc1ccc(OC)c(S(=O)(=O)N(C(C)=O)c2ccc3oc(=O)sc3c2)c1	0.5%	-1.2	?	0.4	-2.5%	-20.6%	?
N#C/C(=C/c1ccc(O)c(O)c1)C(=O)NCc1ccc(Cl)cc1	-5.0%	-10.7	?	?	-1.3%	?	-29.9%
CN1C(=O)C(=Cc2ccc(N3CCOCC3)o2)C(=O)N(C)C1=S	-2.9%	2.0	0.0%	-3.5	?	.	.
Cc1ccccc1-n1nc(C)c2c1NC(=O)CSC2c1ccc(N(C)C)cc1 (stereo unspecified)	.	-4.1	.	.	4.3%	.	.
O=C1NC(=S)S/C1=C/c1ccc(N2CCOCC2)o1	-22.0%	-11.7	26.9µM*	-52.6*	?	12.3%	-13.8%
Cc1nc2ccccc2n1CC(=O)c1ccc(O)c(O)c1	-10.0%	-2.6	30.1µM*	1.7	2.5%	?	?
CCOC(=O)c1c(NC(=O)C2C3C=CC(C3)C2(C)C(=O)O)sc2c1CCCC2 (stereo unspecified)	?	-2.3	?	-14.8	-0.1%	?	26.9µM*
O=C(NCc1ccccc1)c1cccn(Cc2cccc(Cl)c2)c1=O	-4.2%	-1.2	0.4%	9.3	?	.	.
CC1=NOC(=O)/C1=C\c1ccc(-c2cccc(Cl)c2)o1	-4.5%	-8.9	21.3µM*	?	0.3%	6.01µM*	10.7µM*
N#Cc1nc(-c2cccc3ccccc23)oc1NCC#CCOC(=O)c1cccs1	.	.	21.3µM*	.	.	8.49µM*	26.9µM*
COc1nccnc1NS(=O)(=O)c1ccc(NCc2cc(Br)ccc2O)cc1	-11.1%	-2.6	?	-9.5	?	?	-18.1%
N/C(=N/[N+](=O)[O-])N1CCN(C(=O)Oc2ccc([N+](=O)[O-])cc2)CC1	.	2.9	1.6%	-5.8	-4.1%	.	.
Cc1nn(Cc2ccccc2)c(C)c1C(=O)OCC(=O)NCc1ccco1	1.8%	3.0	2.2%	-6.6	2.7%	.	.
CCN1CCN(C(=S)c2ccc(OC)cc2)CC1	-9.9%	-3.9	?	-16.9	1.7%	26.9µM*	33.8µM*
COc1ccc(Nc2nc(C)cc(=O)[nH]2)cc1	-6.9%	-2.7	12µM*	-2.9	12.6%	13.5µM*	23.9µM*
CCN1CCN(C(=S)c2ccc(Cl)cc2)CC1	1.6%	-21.0	10.7µM*	?	3.3%	7.57µM*	23.9µM*
O=[N+]([O-])c1ccc(NCc2ccc3c(c2)OCO3)cc1	-9.0%	-1.1	6.01µM*	3.8	0.4%	4.78µM*	12µM*
CCOC(=O)NCc1ccc(Cl)c(Cl)c1	6.1%	3.5	30.1µM*	-1.0	0.9%	21.3µM*	?
CCOc1ccc(C=C2C(=O)NC(=S)NC2=O)cc1OCC	-5.5%	-2.0	.	?	3.8%	.	.
CN(C)c1ccc(NC(=O)c2ccc(Cn3cc([N+](=O)[O-])cn3)cc2)cc1	i	-5.8	23.9µM*	-11.7	23.8%	12µM*	26.9µM*
O=C(CSc1nc2ccccc2s1)Nc1ccc(Cl)c(C(=O)O)c1	-0.9%	-0.6	?	?	-7.1%	-25.4%	19.1%

High-throughput results as filed in PubChem BioAssay.
